In the library only some 7.6% were active in any assay of this set; here they are far more common.
ERK AVP inh: inhibitors of vasopressin-stimulated ERK signaling pathway. AID 995. Potency, µM (doses to about 57.5 µM), without a hit: top-dose activity, negative = inhibition, actives largely listed as inhibitors. 72,000 tested, 0.99% active. HEK293-V1b, vasopressin-stimulated pERK AlphaScreen; further: on the % scale 0 is the no-effect control and ±100 the full control effect; nearly all actives have a fitted effect of over 55% in size
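qHTS, compounds titrated on V1b-expressing HEK293 cells. Preincubation 30 min at 37C, vasopressin 25 nM for 5 min, lysis 10 min, bead incubation 5 hr at room temperature.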
TSHR agonist: activates the human thyroid stimulating hormone receptor | P16473 | HEK293-CNG-TSHR cells (CNG channel as cAMP sensor), membrane potential dye, cAMP | Potency, µM (series often up to 57.1 µM), for the others: at the highest dose activation, hits mostly activators | 73,000 tested, 0.48% active; active means well fitted activation curve with a large enough effect in the main read-out, with a control signal flat, not every such curve was filed as active; inconclusive means small, poorly fitted or top-dose-only effect, or a change in a side signal; inactive means no such curve, though single readings can be large or run the other way; % of control where 0% means no effect;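 further: the control signal comes from parental cells without the receptor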
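cAMP rise detected as CNG-channel membrane depolarization by fluorescent dye (emission 590 nm), 30 min after compound, following 60 min dye loading containing 100 uM RO 20-1724 at room temperature. Cells: TSHR/CNG HEK 293, with parental CNG HEK 293 as control.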
CRE-bla Fsk: modulators of forskolin-stimulated CRE signaling in CHO cells | AID 662 | Potency, µM (top dose mostly 38.2 µM), without a hit: at the top dose activity change, negative = inhibition, actives largely listed as activators | 71,000 tested, 2.5% active | CHO CRE-bla reporter (cAMP response element driving beta-lactamase), forskolin EC10, beta-lactamase ratio; active means well fitted activation curve with a large enough effect in the signal ratio, with a control signal flat, not every such curve was filed as active; inconclusive means small, poorly fitted or top-dose-only effect, or effect the other way, or a change in a side signal; the % refers to the signal ratio; further: % of control where 0% means no effect
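Titrated compounds plus EC10 NKH 477 on CHO CRE-bla cells, 3 h, 37 °C. CCF4, 2 h RT. Ratio 460/530 nm → AC50.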
Tau fil binding: binds recombinant human tau filaments; P10636; 71,000 tested, 2% active; recombinant tau filaments, thioflavin S fluorescence, 15 h; filaments grown with octadecylsulfate alongside compound; Potency, µM (series often up to 57.1 µM), without a hit: top-dose activity change, negative = inhibition;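 further: on the % scale 0 is the no-effect control and ±100 the full control effect; actives lower thioflavin S fluorescence by blocking filaments or displacing dye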
Target sequence (P10636 whole entry, looked up): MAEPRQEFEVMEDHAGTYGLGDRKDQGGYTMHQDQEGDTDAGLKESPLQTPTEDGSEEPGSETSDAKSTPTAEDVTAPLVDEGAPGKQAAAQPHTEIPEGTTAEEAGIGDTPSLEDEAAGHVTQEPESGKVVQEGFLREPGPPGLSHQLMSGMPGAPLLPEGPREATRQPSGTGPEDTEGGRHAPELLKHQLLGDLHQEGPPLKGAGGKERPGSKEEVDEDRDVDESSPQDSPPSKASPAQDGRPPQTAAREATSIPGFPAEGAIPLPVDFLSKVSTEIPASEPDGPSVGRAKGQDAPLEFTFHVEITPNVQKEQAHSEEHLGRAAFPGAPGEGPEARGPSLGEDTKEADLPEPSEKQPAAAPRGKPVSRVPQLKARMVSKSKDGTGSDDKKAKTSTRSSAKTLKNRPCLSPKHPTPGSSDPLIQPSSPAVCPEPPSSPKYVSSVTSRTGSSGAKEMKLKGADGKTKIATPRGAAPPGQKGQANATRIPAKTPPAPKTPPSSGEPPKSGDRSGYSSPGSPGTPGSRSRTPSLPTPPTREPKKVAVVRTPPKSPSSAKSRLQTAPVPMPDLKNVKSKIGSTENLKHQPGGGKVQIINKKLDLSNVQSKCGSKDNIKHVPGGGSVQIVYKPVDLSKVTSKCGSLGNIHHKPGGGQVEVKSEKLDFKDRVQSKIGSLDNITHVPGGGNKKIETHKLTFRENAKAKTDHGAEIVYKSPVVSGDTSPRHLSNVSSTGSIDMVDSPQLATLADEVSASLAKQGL
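His-tagged recombinant human tau (exons 2, 3, 10; 1 uM final) fibrillized with 30 uM sodium octadecylsulfate, 15 h at 37 C, in pH 7.4 HEPES buffer with 10 uM thioflavine S and 5 mM DTT. Reduced ThS fluorescence (450/510 nm) marks activity.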
HEK293 cAMP cs: parental HEK293 cAMP activation (counter-screen); parental HEK293 CNG cAMP sensor, membrane potential fluorescence; Potency, µM (doses to about 57.1 µM), for inactives: at the highest dose activation, hits mostly activators; 73,000 tested, 2.5% active; further: % of control where 0% means no effect; nearly all actives have a fitted effect of over 55% in size
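Parental HEK 293 cells stably expressing a modified CNG channel (no TSHR) report cAMP rise as membrane depolarization. Membrane potential dye with 100 uM RO 20-1724 was loaded for 60 min at room temperature, then compound added for 30 min; fluorescence read at 590 nm.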
* hit, by the source's call; i = inactive; ? = inconclusive; . = no result given; [ ] = another dose, or the depositor's remark. Unless noted, the call rests on the fitted dose curve; in most records, active means well fitted curve in the direction sought with a large enough effect; inconclusive means small, poorly fitted or top-dose-only effect, or another doubt; inactive means no such curve, though single readings can be large; an effect the other way counts as inactive or inconclusive. Potency means the concentration at half of the fitted maximal effect.

SMILES	ERK AVP inh	TSHR agonist	CRE-bla Fsk	Tau fil binding	HEK293 cAMP cs
COC(=O)C1CC1C(NC(=O)[C@H]1CCCCN1)c1ccccc1 (stereo not given in full)	12.7%	?	-8.3%	-4.2%	?
O=C(CSc1nc2scc(-c3ccco3)c2c(=O)n1-c1ccccc1)NCC1CCCO1 (stereo not given)	?	31.6µM*	?	83.4%	17.7%
COCCn1c(=O)c(-c2cccs2)nc2cnc(N3CCOCC3)nc21	19.3%	-1.9%	2µM*	i	4.0%
Cc1ccccc1Cn1nc(C)c(NC(=O)c2cc(-c3cccs3)on2)c1C	?	2.1%	-14.9%	127.9%	10.8%
Brc1cccc(-c2nnc(SCc3nc4ccccc4[nH]3)o2)c1	?	20.1%	2µM*	32.9%	20.1%
CCC(C)(C(=O)NC1CCCC1)N(Cc1cccs1)C(=O)Cc1cccs1 (stereo not given)	19.5%	?	?	9.9%	2.51µM*
O=C(COc1ccccc1)Nc1nc(-c2cccs2)cs1	-17.0%	?	15.7%	25.8%	25.1µM*
FC(F)C(F)(F)C(F)(F)C(F)(F)c1cc(-c2ccccc2)n[nH]1	2.51µM*	0.4%	?	10µM*	-5.8%
Cc1ccnc2ccc(-c3nc4ccccc4o3)cc12	?	?	?	-0.9%	?
O=C(O)CCC(=O)C(=O)O (tested in a mixture with another compound)	-12.6%	.	.	.	.
O=C(c1cccc(F)c1)N1CCN(c2cccc(C(F)(F)F)c2)CC1	5.4%	24.5%	?	-6.6%	14.5%
Cc1noc(C)c1-c1nccc(NC2CC2)n1	-2.5%	1.5%	8.8%	-1.4%	-8.5%
Cn1c(=O)c2c(nc(NC3CCCCC3)n2Cc2ccccc2)n(C)c1=O	.	?	10µM*	-5.8%	?
CN(C)C(=O)c1ccc(-c2ccc3ncnc(N4CCNCC4)c3c2)cc1	-8.5%	.	?	10.0%	4.6%
COC(=O)NC(/C(C(=O)OC)=C(\C)NCc1ccccc1)c1ccco1 (stereo not given)	2.4%[11.5 µM]	-3.1%[11.4 µM]	.	.	0.5%[11.4 µM]
Cc1occc1-c1nnc(SCC(=O)Nc2nccs2)n1CCc1ccccc1	1.2%	?	-4.3%	0.1%	?
Oc1c(C(c2ccccc2)N2CCN(Cc3ccccc3)CC2)sc2ncnn12 (stereo not given)	.	?	?	5.5%	31.6µM*
N#Cc1cccc(-c2nc(Nc3ccncc3)c3ccccc3n2)c1	-15.4%	0.9%	?	112.0%	-0.4%
Cc1cc(C(=O)COc2ccc(-c3nnco3)cc2)c(C)n1Cc1ccccc1	5.7%	?	-3.2%	31.4%	12.6µM*
Cc1noc(C)c1-c1nc(NCc2cccnc2)c2ccccc2n1	2.2%	.	12.6µM*	4.4%	2.8%
c1ccc2c(-n3ccnc3)nc(-c3ccoc3)nc2c1	-19.8%	7.4%	3.16µM*	-2.0%	7.2%
Cc1cccc(CNc2nc(-c3ccc4c(c3)OCO4)nc3ccccc23)c1	?	?	27.0%	?	?
NCCC[C@@H](CC(=O)N[C@@H]1CCCC[C@H]1C(=O)N[C@H](CC(=O)N[C@@H](CCC(=O)O)CC(=O)O)Cc1c[nH]c2ccccc12)NC(=O)C[C@H](Cc1ccccc1)NC(=O)[C@@H]1CNCC[C@H]1N	.	3.7%	-17.0%	-5.4%	3.3%
O=C(CCS(=O)(=O)c1cccc2nonc12)N1CCCc2ccccc21	6.6%	1.0%	?	-2.4%	-1.1%
COc1ccc(-c2cc(C(F)F)n3ncc(C(=O)NCC4CCCO4)c3n2)cc1 (stereo not given)	-8.5%	?	?	-18.5%	7.94µM*
SMILES	ERK AVP inh	TSHR agonist	CRE-bla Fsk	Tau fil binding	HEK293 cAMP cs
COc1ccc(-c2n[nH]c(C)c2-c2ccc(Cl)cc2)c(O)c1OC	25.1µM*	?	?	38.0%	?
COc1cc2c(cc1OC)-c1c(oc3cc(O)cc(O)c3c1=O)CO2	-18.6%	.	.	.	.
COc1ccc(Cl)cc1Nc1cc(C)nc2nc(C)nn12	-24.4%	?	16.0%	3.2%	?
COc1ccc(N2CCN(c3nc(NCCO)nc(N4CCOCC4)n3)CC2)cc1	-14.8%	5.8%	8.7%	-13.7%	-3.7%
CN(C)Cc1ccccc1-c1ccc2ncnc(N(C)Cc3ccco3)c2c1	-11.1%	?	?	-7.8%	?
Cc1nnc(SCCC(=O)Nc2nc(-c3ccccc3)ns2)s1	31.6µM*	1.2%	-4.5%	-25.4%	6.0%
N#CCSc1ncnc2sc3c(c12)CCC3	-21.2%	28.1%	13.2%	-8.8%	9.6%
CN(C)c1nc(-c2cccnc2)nc2ccccc12	-18.0%	?	?	5.0%	?
COc1ccc(Cc2nc(-c3ccc(Cl)cc3)no2)cc1	231.1%	?	?	-16.1%	?
CCOC(=O)c1c(C)n(CC(O)c2ccccc2)c2ccc(O)cc12 (stereo not given)	?	25.1µM*	18.0%	-14.2%	-2.4%
Cc1cccc(CNc2cc(-c3ccccc3C)ncn2)c1	10µM*	?	?	2.7%	?
COc1cc(-c2nnc(SCC(=O)c3cc(C)n(CC4CCCO4)c3C)o2)cc(OC)c1OC (stereo not given)	-9.4%	18.1%	3.98µM*	12.4%	5.2%
Cc1noc(NS(=O)(=O)c2ccc(NC(=O)COc3ccc(Cl)cc3Cl)cc2)c1C	2.51µM*	2.3%[11.4 µM]	?	21.9%[11.4 µM]	-1.2%[11.4 µM]
C#CCOC(=O)NC(/C=C/CCCC)c1ccccc1 (stereo not given)	-0.3%	?	9.7%	-21.4%	?
COCCNc1nc(-c2ccoc2)nc2ccccc12	-16.7%	?	?	-12.5%	?
CCOc1cc2c(C#N)c(N3CCOCC3)nc(N)c2c(N)n1	15.8µM*	-2.4%	2.51µM*	-5.7%	-6.1%
c1ccc(-c2nc(NCCCN3CCOCC3)c3ccccc3n2)cc1	?	-36.5%	?	5.01µM*	18.0%
COCC(=O)N1CCC2(CCCN(c3ccc(-c4ccccc4)cc3)C2)CC1	-26.2%	-6.9%	?	-28.1%	7.4%
O=C1CCSc2cccc3cccc(c23)N1	-26.5%	0.1%	-1.4%	0.2%	28.8%
CCOC(=O)c1sc(NC(=O)CSc2nnc(Cc3ccccc3)o2)c(C#N)c1C	-5.3%	6.5%	1.5%	20µM*	4.6%
Cc1cc(C)cc(NC(=O)Cn2ncn3c(cc4ccccc43)c2=O)c1	17.0%	?	?	37.1%	?
CCOc1ccccc1CNC(=O)c1cc2occc2n1C	20µM*	7.8%	-2.2%	-16.1%	11.8%
O=c1[nH]c2c(cc1CNCCN1CCOCC1)c(-c1cccc(F)c1)nn2-c1ccccc1	-7.9%	-1.3%	?	?	-5.8%

From PubChem
